High-throughput results (PubChem BioAssay)
MITF inh: inhibitors of human MITF. AlphaScreen MITF homodimerization, bead proximity signal. inhibition, % at 2.6 µM. 650,000 tested, 0.91% active; in the data active = inhibition above about 50%
TEAD-YAP inh: TEAD-YAP interaction inhibition; inhibition, % at 9.12 µM; AID 1259422; 640,000 tested, 1.4% active; HEK-TIYL cells, TEAD-Gal4/YAP UAS-luciferase luminescence; in the data active = inhibition above about 32%
FBW7 activator: human FBW7 E3 ligase activation, primary screen; 650,000 tested, 0.13% active; normalized activity (activation), % at 26.1 µM; AID 1259310; Q969H0; AlphaScreen FBW7–phospho-cyclin E peptide binding, activator screen; in the data active = normalized activity above about 1.9%;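 note: purified mutant Fbw7 with reduced substrate affinity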
GPR151 ag: activates the human receptor GPR151. Q8TDV0. PathHunter beta-arrestin GPR151 cells, luminescence. activation, % at 11.2 µM. 650,000 tested, 1% active. AID 1508602; in the data active = activation above about 4.9%
Target sequence (Q8TDV0 whole entry, looked up): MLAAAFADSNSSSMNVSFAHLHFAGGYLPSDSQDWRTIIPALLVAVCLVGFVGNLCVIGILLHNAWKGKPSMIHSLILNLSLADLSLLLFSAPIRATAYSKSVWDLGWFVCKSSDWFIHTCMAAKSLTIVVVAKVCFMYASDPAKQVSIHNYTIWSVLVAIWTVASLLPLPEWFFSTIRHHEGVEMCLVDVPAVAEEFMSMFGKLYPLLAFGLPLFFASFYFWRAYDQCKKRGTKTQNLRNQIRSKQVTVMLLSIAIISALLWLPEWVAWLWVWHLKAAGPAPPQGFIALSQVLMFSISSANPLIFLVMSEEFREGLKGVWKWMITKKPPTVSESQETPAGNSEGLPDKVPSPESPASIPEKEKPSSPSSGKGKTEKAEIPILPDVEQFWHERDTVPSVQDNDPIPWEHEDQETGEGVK
A number is an active result; . = inactive. Only some compounds are listed: those with a hit (about 3.5% of all), similar ones and a draw of the others.

SMILES	MITF inh	TEAD-YAP inh	FBW7 activator	GPR151 ag
CCOC(=O)c1c(NC(=O)C(C)Sc2nnc(CNC(=O)c3c(F)cccc3Cl)n2C)sc2c1CCCC2 (stereo not given)	.	.	.	.
COc1ccccc1OCC(=O)Nc1ncc(Cc2ccc(Cl)cc2)s1	.	.	.	.
O=[N+]([O-])c1ccc(/C=C/c2nc3ccc([N+](=O)[O-])cc3[nH]2)cc1	.	.	.	.
CN1CCN(c2ccc(-c3nc4ccc(C(=O)NCCO)cc4s3)cc2)CC1	.	67	.	.
Cc1ccc(NS(=O)(=O)c2ccc3c(c2)OCCN3C)cc1C	.	.	.	.
CC(C)Oc1ccc(Br)cc1C(=O)N/N=C/c1ccco1	.	38	.	.
Cc1n[nH]c(C)c1-c1ccc2cnc(Nc3ccc(-n4cnc(N5CCOCC5)n4)cc3)nc2c1	.	35	.	.
COc1ccccc1Cn1c(=S)[nH]c2cc(C(=O)N3CCCCC3)ccc2c1=O	.	.	.	.
C1=Nc2ccccc2SC(c2cccnc2)=C1	.	86.0	.	.
CCOC(=O)N1CCc2c(sc(NC(=O)c3cc(Cl)sc3Cl)c2C#N)C1	.	32.4	.	.
CN1CCN(Cc2cc(Cl)c3cccnc3c2O)CC1	78.7	53.6	.	.
O=C(O)c1ccc([C@@H]2Nc3ccc(F)cc3[C@@H]3C=CC[C@@H]32)cc1	65.5	.	.	.
CN1CCN(c2ccc(-c3cccc(Cl)c3)cn2)CC1	.	54.3	.	.
CNC(=O)c1cc(F)ccc1Nc1cc(Nc2ccc3c(c2)NC(=O)C3)ncc1C(F)(F)F	.	39	.	.
COC(=O)C1=CN(C2CCCC2)C=C(C(=O)OC)C1c1ccc(F)cc1	.	.	3.1	.
Oc1ccc(CCNc2nc(Nc3ccccc3)nc3nc[nH]c23)cc1	.	51.8	.	.
CC(=O)Nc1ccc(Nc2nc(-c3ccc(C(=O)N4CCN(C)CC4)cc3)nc3c2ncn3C2CCCCC2)cc1	.	.	.	.
COc1ccc(NC(=S)N2CCN(Cc3ccc4c(c3)OCO4)CC2)cc1	.	.	.	.
CC(=O)c1ccc(NC(=O)Cn2c(-c3nonc3N)nc3ccccc32)cc1	.	.	.	.
Oc1ccc(-c2cnc3ccc(NCc4ccco4)nn23)cc1	.	47	.	.
O=C(O)CCNc1cc(N2CCCCC2)c2noc3c2c1C(=O)c1ccccc1-3	89	.	.	.
COc1ccc2c(c1)c(=O)oc1cc(OCC(=O)N(C)c3ccccc3)ccc12	52	.	.	.
COc1ccc(Cc2cnc(NC(C)=O)s2)cc1	.	.	.	.
COC(=O)c1ccc(NC(=O)C(C)N(c2ccc(C)c(C)c2)S(C)(=O)=O)cc1 (stereo not given)	.	.	.	.
COCC(=O)N/N=C(\C)CC(=O)NCc1ccc(OC)cc1	.	.	2.1	.
SMILES	MITF inh	TEAD-YAP inh	FBW7 activator	GPR151 ag
CCc1ccc2oc(-c3ccc(N)cc3O)nc2c1	.	69	.	.
COc1cc(C2Nc3ccc(C(=O)c4ccccc4)cc3NC3=C2C(=O)CCC3)cc(OC)c1O (stereo not given)	.	68	.	.
COc1ccc(CCNc2nc(Nc3cc(OC)c(OC)c(OC)c3)nc3nc[nH]c23)cc1	.	61	.	.
Fc1cnc(N/N=C/c2cccs2)nc1N1CCOCC1	.	45	.	.
CCOc1ccc(CN2CCN(Cc3cccc(Oc4ccccc4)c3)CC2)cc1	.	.	.	.
C/C=C/COC(=O)C1=C(C)NC(=O)NC1c1ccccc1Cl (stereo not given)	.	47	.	.
CC(C)OCCCNC(=O)c1cc(-c2cccs2)nc2ccccc12	.	36.5	.	.
CCNC(=O)/C=C/c1ccc(C(C)(C)C)cc1	.	.	.	.
CCn1cnc2sc(C(=O)Nc3nc4ccc(Br)cc4s3)c(C)c2c1=O	.	39.7	.	.
O=C(O)/C=C/C(=O)Nc1ccc(Oc2ccc(Oc3ccc(NC(=O)/C=C/C(=O)O)cc3)cc2)cc1	.	38.8	.	.
COc1cc(CN2CCCCCC2)cc(OC)c1O	.	.	.	.
CC1=Nc2ccccc2/C1=C/c1sc(=N)n(-c2nccs2)c1O	.	32.1	.	.
COc1ccccc1CC(=O)Nc1cnc2cnc(-c3ccc(F)c(Cl)c3)cn12	.	.	1.9	.
Cc1nc(N2CCNCC2)c2c3c(sc2n1)CCCC3	.	.	.	.
COCCCNC(=O)C1c2ccccc2C(=O)N2CCc3ccccc3C12 (stereo not given)	.	.	.	.
O=C(/C=C/c1ccccc1)Nc1ccccc1-c1nc2ccccc2s1	.	.	.	.
Cc1cc(C)cc(NS(=O)(=O)c2cc(Cl)ccc2Cl)c1	.	.	.	.
Cc1cc(C)c(C)c(OCCNC(C)(C)C)c1	.	.	.	.
